Measurements from PubChem BioAssay (Tox21).
Values joined by “and” are separate entries in the source; they are usually repeats but may differ in a detail not shown here. Equal entries are not always repeated. Results filed as inconclusive are left out. Active and inactive are the calls of the source. Unless noted, calls come from the whole dose curve; as a rule, active = well fitted curve in the direction sought with a large enough effect in the repeat runs; inconclusive = weak or mixed curves; inactive = no such curve, though single readings can be large; an effect the other way counts as inactive or inconclusive.

Tests used:
[1] = qHTS assay for small molecules that induce genotoxicity in human embryonic kidney cells expressing luciferase-tagged ATAD5 (AID 651632); note: nearly all actives have a fitted effect of over 15% in size
In short: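 Reporter cells (HEK293T) express luciferase-tagged ATAD5, a protein that accumulates after DNA damage. Treat 16 hr at 37C/5% CO2, add Amplite, wait 30 min at RT, and read luminescence.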

[2] = qHTS assay for small molecule agonists of the p53 signaling pathway - cell viability (AID 651633; calls by dose curve;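 note: p53RE-bla HCT reporter cells with a stable beta-lactamase p53 reporter; series mostly up to about 83 µM; nearly all actives have a fitted effect of over 30% in size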)
In short: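 p53RE-bla cells were treated with compound for 16 hours at 37 C. Cytotoxicity was then measured as CellTiter-Glo luminescence after 30 min at room temperature.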

[3] = qHTS assay for small molecules that induce genotoxicity in human embryonic kidney cells expressing luciferase-tagged ATAD5 - cell viability (AID 651634; calls by dose curve; note: nearly all actives have a fitted effect of over 25% in size; note: potency is the fitted concentration of half-maximal effect)
In short: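 Seeding of 2,000 HEK293T ATAD5-luciferase cells per well preceded pin-tool compound transfer. Plates sat 15.5 hr at 37C under 5% CO2, then fluorescence was read after 30 min with CellTiter-Fluor.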

[4] = qHTS assay for small molecule disruptors of the mitochondrial membrane potential - cell viability (AID 720634; calls by dose curve;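 note: human HepG2 liver cancer cells; series mostly up to about 83 µM; nearly all actives have a fitted effect of over 20% in size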)
In short: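 Measuring cytotoxicity alongside mitochondrial potential, the screen quantified ATP by luminescence in HepG2 cells after 1 hr compound incubation and a 30 min room-temperature CellTiter-Glo step.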

[5] = qHTS assay for small molecule disruptors of the mitochondrial membrane potential (AID 720635)
In short: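 HepG2 cells exposed to compound 1 hr at 37C, then Mito-MPS dye 30 min. Ratio read of aggregate (540/590 nm) versus monomer (490/535 nm) fluorescence.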

[6] = qHTS assay to test for compound auto fluorescence at 590 nm (red) in HepG2 cells (AID 720674)
In short: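 Seeding: 2,000 HepG2 cells/well, MEM/10% FBS, overnight 37 C. Dosing: compound vs DMSO. Incubation: 1 hr, 37 C, 5% CO2. Read: fluorescence 540 ex/590 em, Rose Bengal sodium as red reference.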

[7] = qHTS assay to test for compound auto fluorescence at 535 nm (green) in HepG2 cells (AID 720675)
[8] = qHTS assay to test for compound auto fluorescence at 590 nm (red) in HEK293 cells (AID 720679)
In short: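 Plates of HEK293 cells (10% dialyzed FBS) are treated with 23 nL compound or DMSO vehicle after a 4-5 hr attachment period, incubated overnight at 37C, and read for red fluorescence at 540/590nm.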

[9] = qHTS assay to test for compound auto fluorescence at 535 nm (green) in HEK293 cells (AID 720680)
[10] = qHTS assay to test for compound auto fluorescence at 460 nm (blue) in HEK293 cell free culture (AID 720681)
In short: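 Compounds were added to cell-free DMEM with 10% FBS and fluorescence read directly. The blue channel used 405 nm excitation and 460 nm emission, with triamterene as the reference fluorophore.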

[11] = qHTS assay to test for compound auto fluorescence at 535 nm (green) in HEK293 cell free culture (AID 720682)
In short: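 Measurement is a direct plate read of green fluorescence (485 nm in, 535 nm out) after compound addition to serum-supplemented DMEM lacking cells, with fluorescein used to express intensities.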

[12] = qHTS assay to test for compound auto fluorescence at 590 nm (red) in HEK293 cell free culture (AID 720683)
In short: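 Cell-free wells of DMEM with 10% FBS received compound, and intrinsic fluorescence was read at excitation/emission 540/590 nm. Values expressed as equivalence to Rose Bengal sodium.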

[13] = qHTS assay to test for compound auto fluorescence at 590 nm (red) in HepG2 cell free culture (AID 720684)
In short: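 Compound was pinned into wells holding MEM with 10% FBS and no cells, and red fluorescence was read at Ex/Em 540/590 nm. Signal is expressed as auto fluorescence equivalency relative to Rose Bengal sodium.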

[14] = qHTS assay to test for compound auto fluorescence at 460 nm (blue) in HepG2 cell free culture (AID 720685)
In short: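 Compound (23 nL) or DMSO pinned into cell-free MEM with 10% FBS; blue fluorescence read at 405/460 nm excitation/emission, expressed as auto-fluorescence equivalency to triamterene.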

[15] = qHTS assay to test for compound auto fluorescence at 535 nm (green) in HepG2 cell free culture (AID 720686)
[16] = qHTS assay to test for compound auto fluorescence at 460 nm (blue) in HepG2 cells (AID 720687)
In short: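 HepG2 cells in MEM with 10% FBS, attached overnight at 37 C, were exposed to compound or DMSO for 1 hr at 37 C, 5% CO2. Blue fluorescence was read at 405/460 nm, with triamterene as reference fluorophore.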

[17] = molecular target: Glucocorticoid receptor (Homo sapiens) (UniProt P04150); assay: qHTS assay to identify small molecule agonists of the glucocorticoid receptor (GR) signaling pathway (AID 720691; active = well fitted activation curve with a large enough effect in the signal ratio in the repeat runs, not every such curve was filed as active; the % refers to the signal ratio)
In short: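 Reporter read-out: fluorescence intensity following 2 h room-temperature LiveBLAzer B/G FRET substrate loading. Prior step: GR-bla HeLa cells held 4 h, then treated 18 h at 37 C.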

[18] = molecular target: Glucocorticoid receptor (Homo sapiens) (UniProt P04150); assay: qHTS assay to identify small molecule antagonists of the glucocorticoid receptor (GR) signaling pathway (AID 720692; active = well fitted inhibition curve with a large enough effect in the signal ratio in the repeat runs, not every such curve was filed as active; the % refers to the signal ratio; note: potency is the fitted concentration of half-maximal effect)
In short: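 Dexamethasone (5 nM final) stimulated a stably integrated GRE-beta-lactamase reporter in HeLa cells during 18 h co-incubation with compounds; signal was quantified as fluorescence intensity of B/G FRET substrate after 2 h.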

[19] = qHTS assay to test for compound auto fluorescence at 460 nm (blue) in HEK293 cells (AID 720678)
In short: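 After cell attachment (4-5 hr, 37C), compounds were pinned onto HEK293 monolayers in 10% dialyzed FBS medium. The blue channel (405/460 nm) was read following overnight culture. Equivalency was calculated against triamterene.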
% is set by controls: 0 for no effect and ±100 for the full control effect.

Glucocorticoid receptor (Homo sapiens), sequence (P04150 whole entry, looked up): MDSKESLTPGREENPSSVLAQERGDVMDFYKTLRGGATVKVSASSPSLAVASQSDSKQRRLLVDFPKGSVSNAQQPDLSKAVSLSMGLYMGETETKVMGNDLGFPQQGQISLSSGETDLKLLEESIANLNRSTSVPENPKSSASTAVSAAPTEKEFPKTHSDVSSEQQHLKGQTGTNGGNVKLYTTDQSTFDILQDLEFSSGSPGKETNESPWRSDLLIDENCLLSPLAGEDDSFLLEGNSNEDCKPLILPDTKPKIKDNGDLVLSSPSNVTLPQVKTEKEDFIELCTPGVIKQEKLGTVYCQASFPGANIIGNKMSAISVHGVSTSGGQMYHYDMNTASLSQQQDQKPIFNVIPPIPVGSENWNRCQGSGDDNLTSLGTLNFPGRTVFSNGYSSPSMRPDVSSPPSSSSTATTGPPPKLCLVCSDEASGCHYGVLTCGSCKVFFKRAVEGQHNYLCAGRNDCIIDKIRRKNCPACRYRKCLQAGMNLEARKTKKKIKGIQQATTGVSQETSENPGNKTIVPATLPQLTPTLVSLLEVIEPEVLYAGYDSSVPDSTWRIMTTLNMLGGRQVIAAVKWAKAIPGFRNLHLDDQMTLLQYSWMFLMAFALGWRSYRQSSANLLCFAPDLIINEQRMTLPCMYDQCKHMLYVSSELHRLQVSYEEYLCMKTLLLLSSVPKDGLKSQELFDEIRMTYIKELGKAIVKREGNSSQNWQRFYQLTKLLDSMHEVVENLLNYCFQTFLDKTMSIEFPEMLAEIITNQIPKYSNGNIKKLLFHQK

CCC(C(=O)NC(=O)NC(C)=O)c1ccccc1 (stereo unspecified)
inactive: Potency [1] | Potency [2] | Potency [3] | outcome [4] | Potency [5] | outcome [6] | outcome [7] | outcome [8] | outcome [9] | outcome [10] | outcome [11] | outcome [12] | outcome [13] | outcome [14] | outcome [15] | outcome [16] | Potency [17] | Potency [18]

O=CN(CCO)CCO
inactive: Potency [1] | Potency [2] | Potency [3] | outcome [4] | Potency [5] | outcome [6] | outcome [19] | outcome [8] | outcome [9] | outcome [10] | outcome [11] | outcome [12] | outcome [13] | outcome [14] | outcome [15] | outcome [16] | Potency [17]

Cc1ccccc1N=C(N)N=C(N)N
inactive: Potency [1] | Potency [2] | Potency [3] | outcome [4] | outcome [6] | outcome [7] | outcome [19] | outcome [8] | outcome [9] | outcome [10] | outcome [11] | outcome [12] | outcome [13] | outcome [14] | outcome [15] | outcome [16] | Potency [17]

NS(=O)(=O)Cc1noc2ccccc12
inactive: Potency [1] | Potency [2] | Potency [3] | outcome [4] | outcome [6] | outcome [7] | outcome [19] | outcome [8] | outcome [9] | outcome [10] | outcome [11] | outcome [12] | outcome [13] | outcome [14] | outcome [15] | outcome [16] | Potency [17]

CCCCCCC#CC(=O)OC
inactive: Potency [1] | Potency [2] | Potency [3] | outcome [4] | Potency [5] | outcome [6] | outcome [7] | outcome [19] | outcome [8] | outcome [9] | outcome [12] | outcome [13] | outcome [14] | outcome [16] | Potency [17]

O=C(O)Cc1csc(-c2ccc(Cl)cc2)n1
inactive: Potency [1] | Potency [2] | Potency [3] | outcome [4] | Potency [5] | outcome [6] | outcome [7] | outcome [19] | outcome [8] | outcome [9] | outcome [10] | outcome [12] | outcome [13] | outcome [14] | outcome [15] | outcome [16]

CC1=C(C/C=C(\C)CCC[C@H](C)CCC[C@H](C)CCCC(C)C)C(=O)c2ccccc2C1=O
inactive: Potency [1] | Potency [2] | Potency [3] | outcome [4] | outcome [6] | outcome [7] | outcome [19] | outcome [8] | outcome [9] | outcome [10] | outcome [11] | outcome [12] | outcome [13] | outcome [14] | outcome [16] | Potency [17] | Potency [18]

CC(=O)O[C@@]12CO[C@@H]1C[C@H](O)[C@@]1(C)C(=O)[C@H](O)C3=C(C)[C@@H](OC(=O)[C@H](O)[C@@H](NC(=O)OC(C)(C)C)c4ccccc4)C[C@@](O)([C@@H](OC(=O)c4ccccc4)[C@H]21)C3(C)C
inactive: Potency [1] | Potency [2] | outcome [4] | outcome [6] | outcome [7] | outcome [19] | outcome [8] | outcome [9] | outcome [10] | outcome [11] | outcome [12] | outcome [13] | outcome [14] | outcome [15] | outcome [16] | Potency [17]
active: Potency [3] 11.9 nM and 8.4 nM | Potency [18] 10.7 µM

NC(N)=NCCN1CCCCCCC1
inactive: Potency [1] | Potency [3] | outcome [4] | fluorescence, relative to Rose Bengal [6] 0.248% [at 18.6 µM] | fluorescence, % of triamterene [19] -0.176% [at 18.6 µM] | fluorescence, % of fluorescent control [8] -0.493% [at 18.6 µM] | fluorescence, % of fluorescein [9] -0.017% [at 18.6 µM] | fluorescence, % of fluorescent control [10] -0.0671% [at 18.6 µM] | activity change [11] 0.0837% [at 18.6 µM] | fluorescence, % of fluorescent control [12] -0.0086% [at 18.6 µM] | fluorescence, % of Rose Bengal [13] -0.0563% [at 18.6 µM] | fluorescence, % of fluorescent control [14] 0.0071% [at 18.6 µM] | fluorescence, % of fluorescein control [15] 0.0218% [at 18.6 µM] | fluorescence, % of fluorescent control [16] -0.0842% [at 18.6 µM] | Potency [17] | Potency [18]

CN1C(C)(C)CC(O)CC1(C)C
inactive: Potency [1] | Potency [2] | outcome [4] | Potency [5] | outcome [6] | outcome [7] | outcome [19] | outcome [8] | outcome [11] | outcome [12] | outcome [13] | outcome [14] | outcome [15] | outcome [16]

COC(=O)C1=C(C)NC(C)=C(C(=O)OC(C)C)C1c1cccc2nonc12 (stereo unspecified)
inactive: Potency [1] | Potency [2] | outcome [4] | fluorescence, relative to Rose Bengal [6] 0.351% [at 18.6 µM] | fluorescence, % of fluorescein control [7] 0.024% [at 18.6 µM] | fluorescence, % of fluorescent control [8] 0.0072% [at 18.6 µM] | fluorescence, % of fluorescein [9] -0.0539% [at 18.6 µM] | fluorescence, % of fluorescent control [10] 0.0173% [at 18.6 µM] | activity change [11] 0.0719% [at 18.6 µM] | fluorescence, % of fluorescent control [12] -0.0484% [at 18.6 µM] | fluorescence, % of Rose Bengal [13] -0.0514% [at 18.6 µM] | fluorescence, % of fluorescent control [14] -0.0347% [at 18.6 µM] | fluorescence, % of fluorescein control [15] -0.0109% [at 18.6 µM] | fluorescence, % of fluorescent control [16] 0.0339% [at 18.6 µM] | Potency [17]

CC(C)(C)c1ccc(-c2ccc(C(C)(C)C)cc2)cc1
inactive: Potency [1] | Potency [2] | Potency [3] | outcome [4] | outcome [6] | outcome [7] | outcome [8] | outcome [9] | outcome [10] | outcome [12] | outcome [13] | outcome [14] | outcome [15] | outcome [16] | Potency [17] | Potency [18]

C=CCCC(=O)O
inactive: Potency [1] | Potency [2] | outcome [4] | Potency [5] | outcome [6] | outcome [7] | outcome [8] | outcome [9] | outcome [10] | outcome [12] | outcome [13] | outcome [14] | outcome [16] | Potency [17] | Potency [18]

CCN[C@H]1C[C@H](C)S(=O)(=O)c2sc(S(N)(=O)=O)cc21
inactive: Potency [1] | Potency [3] | outcome [4] | outcome [6] | outcome [7] | outcome [19] | outcome [8] | outcome [9] | outcome [10] | outcome [12] | outcome [13] | outcome [14] | outcome [16] | Potency [17] | Potency [18]
